According to ChEMBL document CHEMBL3988442, “University of Dundee, Small-Polar-MMV Screening Library” (2021):
For some of these results: Measured potencies and affinities stand elsewhere.

Assays:
[1] = target: Protein translocase subunit SecA (Escherichia coli (strain K12)) (UniProt P10408); test: Assay to Identify E. coli SecA ATPase Inhibitors; type: functional; design: scale not given: direction of the effect not stated beside the values; conditions: 30 µM
[2] = target: T1, Ubiquitin-activating enzyme e1, putative (Leishmania donovani (strain BPK282A1)) (UniProt E9BSI1); test: Leishmania donovani Ubiquitin Activating Enzyme (LdE1); type: functional; design: scale not given: direction of the effect not stated beside the values; conditions: 30 µM
T1 sequence (whole entry): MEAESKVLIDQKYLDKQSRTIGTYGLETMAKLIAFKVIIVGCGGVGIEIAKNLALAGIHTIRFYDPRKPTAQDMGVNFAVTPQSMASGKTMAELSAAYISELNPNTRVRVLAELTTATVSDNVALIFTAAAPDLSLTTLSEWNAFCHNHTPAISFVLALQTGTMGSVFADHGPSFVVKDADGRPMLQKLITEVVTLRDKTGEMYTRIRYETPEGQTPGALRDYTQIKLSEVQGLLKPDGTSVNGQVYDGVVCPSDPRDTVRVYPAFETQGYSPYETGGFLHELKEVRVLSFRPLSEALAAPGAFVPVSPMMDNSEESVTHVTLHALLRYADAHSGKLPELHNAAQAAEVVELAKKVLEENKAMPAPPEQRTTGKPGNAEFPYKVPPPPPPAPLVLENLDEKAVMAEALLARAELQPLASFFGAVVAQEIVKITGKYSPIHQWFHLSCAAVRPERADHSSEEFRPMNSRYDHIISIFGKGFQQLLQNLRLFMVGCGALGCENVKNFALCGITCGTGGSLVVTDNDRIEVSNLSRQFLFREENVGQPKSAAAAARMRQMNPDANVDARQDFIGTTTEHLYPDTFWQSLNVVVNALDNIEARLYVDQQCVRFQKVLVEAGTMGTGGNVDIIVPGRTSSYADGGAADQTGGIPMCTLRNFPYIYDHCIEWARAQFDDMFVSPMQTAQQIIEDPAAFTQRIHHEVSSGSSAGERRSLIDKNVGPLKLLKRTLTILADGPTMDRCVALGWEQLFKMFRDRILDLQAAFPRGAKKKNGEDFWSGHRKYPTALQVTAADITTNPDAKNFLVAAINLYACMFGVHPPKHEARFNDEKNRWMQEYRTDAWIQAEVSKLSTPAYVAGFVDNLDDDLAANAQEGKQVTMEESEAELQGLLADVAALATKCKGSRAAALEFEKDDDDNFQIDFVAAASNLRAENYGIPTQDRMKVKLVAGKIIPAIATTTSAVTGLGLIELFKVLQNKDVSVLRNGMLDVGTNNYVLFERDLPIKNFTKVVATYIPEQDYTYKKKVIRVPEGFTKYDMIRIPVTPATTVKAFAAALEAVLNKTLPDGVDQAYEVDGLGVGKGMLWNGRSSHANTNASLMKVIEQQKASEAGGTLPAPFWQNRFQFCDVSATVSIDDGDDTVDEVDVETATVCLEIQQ

[3] = target: AMP-activated protein kinase, AMPK (Homo sapiens) (UniProt P54646+O43741+P54619+Q9UGJ0+Q9Y478+Q13131+Q9UGI9); test: AMP-dependent Kinase enzyme assay. An in vitro enzyme assay that detects ADP turnover that is directly proportional to AMPK activity. This uses naive AMPK that is activated during the assay with MK-8722; type: functional; design: scale not given: direction of the effect not stated beside the values; conditions: 30 µM
[4] = target: Sialic acid-binding Ig-like lectin 9 (Homo sapiens) (UniProt Q9Y336); test: Hs-Siglec9 ALPHAscreen SOP 20170721; design: scale not given: direction of the effect not stated beside the values; conditions: 10 µM
Sequence of Sialic acid-binding Ig-like lectin 9 (Homo sapiens) (Q9Y336 whole entry): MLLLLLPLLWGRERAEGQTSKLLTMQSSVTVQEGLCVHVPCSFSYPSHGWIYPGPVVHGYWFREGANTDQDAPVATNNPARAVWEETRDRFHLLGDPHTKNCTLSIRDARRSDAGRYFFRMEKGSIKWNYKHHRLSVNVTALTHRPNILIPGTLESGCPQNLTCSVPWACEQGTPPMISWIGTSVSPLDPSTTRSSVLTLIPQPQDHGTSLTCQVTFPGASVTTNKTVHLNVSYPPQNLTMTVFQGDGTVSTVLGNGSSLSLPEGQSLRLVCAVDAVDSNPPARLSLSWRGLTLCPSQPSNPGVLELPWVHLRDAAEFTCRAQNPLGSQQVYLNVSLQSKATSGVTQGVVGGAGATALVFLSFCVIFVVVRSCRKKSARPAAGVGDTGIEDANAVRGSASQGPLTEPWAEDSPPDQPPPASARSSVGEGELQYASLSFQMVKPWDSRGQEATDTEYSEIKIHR

[5] = tested on: Trypanosoma cruzi; test: Trypanosoma cruzi phosphomannomutase and mannose-1-phosphate guanylyltransferase assay; type: functional; design: scale not given: direction of the effect not stated beside the values; conditions: 10 µM
[6] = target: T2, Arginase-2, mitochondrial (Homo sapiens) (UniProt P78540); test: in vitro enzyme assay to detect the production of urea directly proportional to the activity of Arginase II; type: functional; design: scale not given: in the data most compounds retested in dose-response had high values
T2 sequence (whole entry): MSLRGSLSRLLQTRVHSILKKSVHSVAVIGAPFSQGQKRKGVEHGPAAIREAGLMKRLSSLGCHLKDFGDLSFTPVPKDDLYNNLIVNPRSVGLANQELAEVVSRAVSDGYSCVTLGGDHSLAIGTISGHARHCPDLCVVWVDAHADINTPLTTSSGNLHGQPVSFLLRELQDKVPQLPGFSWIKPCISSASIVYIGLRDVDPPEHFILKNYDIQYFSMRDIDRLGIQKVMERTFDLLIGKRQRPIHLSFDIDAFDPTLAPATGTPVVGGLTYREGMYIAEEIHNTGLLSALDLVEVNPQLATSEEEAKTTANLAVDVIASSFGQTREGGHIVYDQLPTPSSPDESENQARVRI

[7] = target: T3, Proteasome subunit beta (Trypanosoma cruzi) (UniProt O96673); test: Trypanosoma cruzi proteasome chymotrypsin-like activity (TcProtChymo) assay.; type: functional; design: scale not given: in the data most compounds retested in dose-response had high values; conditions: 9.37 µM
T3 sequence (whole entry): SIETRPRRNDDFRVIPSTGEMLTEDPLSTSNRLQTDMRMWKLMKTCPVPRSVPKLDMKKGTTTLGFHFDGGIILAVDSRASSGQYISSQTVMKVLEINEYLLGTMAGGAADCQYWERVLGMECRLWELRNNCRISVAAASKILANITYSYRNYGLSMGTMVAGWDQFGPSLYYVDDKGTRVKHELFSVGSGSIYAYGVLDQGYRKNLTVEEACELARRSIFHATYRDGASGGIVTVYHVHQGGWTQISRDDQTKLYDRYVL

[8] = species on record: Homo sapiens; test: To identify inhibition of the IFN signalling (Jak-Stat) pathway via expression of an eGFP reporter gene under the control of an IFN-stimulated response element (ISRE) containing MxA promoter.; type: functional; design: scale not given: direction of the effect not stated beside the values; conditions: 30 µM
[9] = target: T4, Tyrosyl-tRNA synthetase, putative (Trypanosoma cruzi (strain CL Brener)) (UniProt Q4DSP6); test: Trypanosoma cruzi tyrosyl tRNA synthetase (TcYRS) _High Tyrosine SOP; type: functional; design: scale not given: in the data most compounds retested in dose-response had high values; conditions: 30 µM
T4 sequence (whole entry): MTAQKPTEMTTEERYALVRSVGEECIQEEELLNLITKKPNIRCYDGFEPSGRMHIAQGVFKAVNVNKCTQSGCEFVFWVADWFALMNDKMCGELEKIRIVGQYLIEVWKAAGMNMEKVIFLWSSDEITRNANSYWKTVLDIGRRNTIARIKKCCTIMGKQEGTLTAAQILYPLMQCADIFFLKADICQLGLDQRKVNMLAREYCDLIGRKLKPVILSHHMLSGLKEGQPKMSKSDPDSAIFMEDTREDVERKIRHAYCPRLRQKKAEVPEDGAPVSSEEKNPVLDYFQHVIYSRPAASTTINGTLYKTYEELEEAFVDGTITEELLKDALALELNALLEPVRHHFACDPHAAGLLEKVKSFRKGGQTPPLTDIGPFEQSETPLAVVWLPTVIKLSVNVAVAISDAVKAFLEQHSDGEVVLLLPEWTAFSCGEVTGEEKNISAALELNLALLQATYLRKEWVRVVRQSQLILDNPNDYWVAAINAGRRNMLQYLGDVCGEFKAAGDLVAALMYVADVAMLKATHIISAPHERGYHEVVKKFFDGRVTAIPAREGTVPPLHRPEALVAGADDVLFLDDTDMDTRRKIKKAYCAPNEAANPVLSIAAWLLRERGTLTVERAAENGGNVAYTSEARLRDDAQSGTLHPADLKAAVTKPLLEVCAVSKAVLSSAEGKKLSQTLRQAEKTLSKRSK

[10] = target: T4, Tyrosyl-tRNA synthetase, putative (Trypanosoma cruzi (strain CL Brener)); test: Trypanosoma cruzi tyrosyl tRNA synthetase (TcYRS) SOP; type: functional; design: scale not given: direction of the effect not stated beside the values; conditions: 30 µM
[11] = target: Chromo domain-containing protein 1 (Saccharomyces cerevisiae (strain ATCC 204508 / S288c) (Baker's yeast)) (UniProt P32657); test: ScCHD-1 Enzyme Inhibition Assay; type: functional; design: scale not given: in the data most compounds retested in dose-response had high values; conditions: 30 µM
Sequence of Chromo domain-containing protein 1 (Saccharomyces cerevisiae (strain ATCC 204508 / S288c) (Baker's yeast)) (P32657 whole entry, the tested form may be a part): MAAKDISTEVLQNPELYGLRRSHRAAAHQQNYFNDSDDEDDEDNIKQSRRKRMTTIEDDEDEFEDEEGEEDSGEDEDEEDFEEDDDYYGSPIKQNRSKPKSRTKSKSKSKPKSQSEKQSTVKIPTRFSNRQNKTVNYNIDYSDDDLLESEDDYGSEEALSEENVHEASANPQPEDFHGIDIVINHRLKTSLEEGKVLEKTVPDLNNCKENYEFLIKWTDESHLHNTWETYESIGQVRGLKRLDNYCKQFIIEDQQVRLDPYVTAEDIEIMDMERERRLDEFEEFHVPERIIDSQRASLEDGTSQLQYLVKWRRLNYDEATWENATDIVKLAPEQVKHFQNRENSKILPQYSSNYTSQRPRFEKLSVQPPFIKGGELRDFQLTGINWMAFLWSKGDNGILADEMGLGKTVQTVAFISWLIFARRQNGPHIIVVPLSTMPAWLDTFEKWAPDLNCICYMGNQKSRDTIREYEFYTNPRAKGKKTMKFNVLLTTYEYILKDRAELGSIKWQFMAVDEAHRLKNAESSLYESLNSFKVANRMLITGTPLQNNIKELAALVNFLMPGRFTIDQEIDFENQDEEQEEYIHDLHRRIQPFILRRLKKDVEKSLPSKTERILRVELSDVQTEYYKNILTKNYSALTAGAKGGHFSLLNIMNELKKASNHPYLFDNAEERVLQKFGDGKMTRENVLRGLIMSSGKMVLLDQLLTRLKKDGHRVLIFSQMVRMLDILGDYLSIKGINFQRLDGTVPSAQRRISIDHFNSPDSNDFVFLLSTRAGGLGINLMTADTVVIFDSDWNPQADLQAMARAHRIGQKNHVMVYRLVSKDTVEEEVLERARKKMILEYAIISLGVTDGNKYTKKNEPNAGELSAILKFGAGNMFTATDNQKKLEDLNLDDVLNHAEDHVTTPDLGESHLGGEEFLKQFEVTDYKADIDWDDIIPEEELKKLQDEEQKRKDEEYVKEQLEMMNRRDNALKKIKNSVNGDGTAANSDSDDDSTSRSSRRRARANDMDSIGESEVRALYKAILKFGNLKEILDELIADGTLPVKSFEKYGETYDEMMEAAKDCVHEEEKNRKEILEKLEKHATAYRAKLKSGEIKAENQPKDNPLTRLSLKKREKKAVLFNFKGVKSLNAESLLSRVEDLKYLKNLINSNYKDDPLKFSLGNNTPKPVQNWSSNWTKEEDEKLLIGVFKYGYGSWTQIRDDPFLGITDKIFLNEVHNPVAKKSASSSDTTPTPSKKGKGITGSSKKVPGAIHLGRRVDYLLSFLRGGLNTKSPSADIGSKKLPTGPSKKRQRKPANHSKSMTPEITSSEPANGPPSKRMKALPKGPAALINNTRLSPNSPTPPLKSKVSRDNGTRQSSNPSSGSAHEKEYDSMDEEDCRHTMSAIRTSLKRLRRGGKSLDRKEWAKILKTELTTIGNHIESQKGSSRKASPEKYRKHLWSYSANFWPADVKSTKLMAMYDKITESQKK

[12] = target: T5, Methionyl-tRNA synthetase, putative (Leishmania donovani (strain BPK282A1)) (UniProt E9BF75); test: Leishmania donovani Methionine tRNA synthetase (LdMetRS):v7. Dose response assay; type: functional; design: conc 80 nM, time 150 minutes
T5 sequence (whole entry): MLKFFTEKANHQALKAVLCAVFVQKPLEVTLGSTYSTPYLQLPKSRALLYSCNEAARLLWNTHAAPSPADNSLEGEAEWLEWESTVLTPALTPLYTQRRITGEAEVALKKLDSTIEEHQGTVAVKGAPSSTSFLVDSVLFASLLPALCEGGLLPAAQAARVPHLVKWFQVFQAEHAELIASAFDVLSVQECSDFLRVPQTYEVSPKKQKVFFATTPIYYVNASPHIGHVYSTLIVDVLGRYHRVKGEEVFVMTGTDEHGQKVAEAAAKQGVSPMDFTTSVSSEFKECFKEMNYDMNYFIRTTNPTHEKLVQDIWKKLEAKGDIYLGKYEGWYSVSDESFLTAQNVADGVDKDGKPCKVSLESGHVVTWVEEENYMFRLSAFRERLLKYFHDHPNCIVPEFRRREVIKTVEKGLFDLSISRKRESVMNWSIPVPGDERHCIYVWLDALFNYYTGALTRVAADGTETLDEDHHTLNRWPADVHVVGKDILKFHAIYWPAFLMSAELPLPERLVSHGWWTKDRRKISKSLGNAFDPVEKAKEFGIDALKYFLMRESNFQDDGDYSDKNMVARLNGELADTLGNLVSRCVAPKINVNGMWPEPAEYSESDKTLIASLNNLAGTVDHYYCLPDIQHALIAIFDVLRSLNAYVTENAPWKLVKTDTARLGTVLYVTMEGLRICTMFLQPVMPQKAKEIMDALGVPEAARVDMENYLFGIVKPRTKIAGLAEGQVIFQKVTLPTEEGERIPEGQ

Sequence of Protein translocase subunit SecA (Escherichia coli (strain K12)) (P10408 whole entry): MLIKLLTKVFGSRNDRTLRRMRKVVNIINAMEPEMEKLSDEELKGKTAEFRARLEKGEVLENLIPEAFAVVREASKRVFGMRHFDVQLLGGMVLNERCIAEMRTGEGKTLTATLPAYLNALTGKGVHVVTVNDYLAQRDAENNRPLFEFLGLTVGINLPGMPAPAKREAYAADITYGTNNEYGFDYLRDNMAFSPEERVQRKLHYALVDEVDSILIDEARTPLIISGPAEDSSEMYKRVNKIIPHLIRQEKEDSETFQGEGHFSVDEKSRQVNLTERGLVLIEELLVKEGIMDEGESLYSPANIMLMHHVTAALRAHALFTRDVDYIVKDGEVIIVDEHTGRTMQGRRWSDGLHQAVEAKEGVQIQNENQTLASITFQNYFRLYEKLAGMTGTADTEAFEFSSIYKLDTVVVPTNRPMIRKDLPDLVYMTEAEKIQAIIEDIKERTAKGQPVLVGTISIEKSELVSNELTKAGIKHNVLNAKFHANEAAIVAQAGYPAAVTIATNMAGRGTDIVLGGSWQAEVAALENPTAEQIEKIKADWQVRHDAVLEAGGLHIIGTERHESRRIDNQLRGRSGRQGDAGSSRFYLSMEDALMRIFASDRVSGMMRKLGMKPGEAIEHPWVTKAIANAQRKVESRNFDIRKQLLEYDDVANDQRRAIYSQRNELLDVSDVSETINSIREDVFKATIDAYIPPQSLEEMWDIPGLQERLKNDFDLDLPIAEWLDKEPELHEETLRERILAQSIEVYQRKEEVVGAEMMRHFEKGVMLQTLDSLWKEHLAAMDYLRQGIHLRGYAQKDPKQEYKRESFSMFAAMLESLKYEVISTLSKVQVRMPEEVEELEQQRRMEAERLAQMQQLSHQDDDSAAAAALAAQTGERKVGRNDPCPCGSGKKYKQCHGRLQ

Structure (SMILES)	Percent Effect [1]	Percent Effect [2]	Percent Effect [3]	Percent Effect [4]	Percent Effect [5]	Percent Effect ([6]; 30 µM)	Percent Effect ([6]; 33.3 µM)	Percent Effect [7]	Percent Effect [8]	Percent Effect [9]	Percent Effect [10]	Percent Effect [11]	PXC50 ([12]; MAX_EFFECT 4.275534442)	PXC50 ([12]; MAX_EFFECT 11.79577465)	PXC50 ([12]; MAX_EFFECT 12.79373368)	PXC50 ([12]; MAX_EFFECT 13.05483029)
COc1cc(C(=O)N(CCC#N)Cc2ccccn2)cc(OC)c1C	-4.24%	-2.67%	-4.3%	14.4%	7.89%	2.7%	-1.04%	0.523%	6.76%	-0.546%	3.7%	-3.63%	–	–	–	–
Cc1cc(NC(=O)N2CCN(c3nc(C)c(C)s3)CC2)no1	-4.08%	-2.7%	8.59%	-1.24%	-4.3%	3.78%	0.833%	12.8%	-8.43%	5.94%	8.54%	-0.744%	–	–	–	–
Cn1cnnc1C1CCN(c2cncc(-n3cccn3)n2)CC1	-2.06%	8.11%	-2.17%	-0.628%	0.781%	–	2.92%	13.8%	-3.56%	5.94%	8.54%	-8.65%	< 4	< 4	–	–
Cc1ccc(CNC(=O)N(Cc2ccccc2F)C2CC2)cn1	-6.51%	2.67%	0.556%	21.6%	-1.27%	13.5%	-2.6%	7.85%	15.6%	6.01%	8.64%	-2.37%	–	–	–	–
Cc1ccc(CNCc2nnc3n2CC(C(F)(F)F)CC3)cc1 (centres undefined)	-0.646%	18.9%	-2.64%	4.4%	3.23%	-11.3%	-3.23%	8.5%	11.6%	5.38%	13.6%	-11.9%	–	–	–	–
Cn1cc(CN(Cc2ccccc2)CC(O)c2cccs2)cn1 (centres undefined)	-2.22%	2.7%	-1.93%	9.64%	7.14%	7.03%	-1.74%	7.81%	1.28%	-1.07%	-13.6%	-8.54%	–	–	–	–
O=C(Cn1nc2c(cc1=O)CCCC2)N[C@@H](Cc1ccccc1)C(=O)O	0.621%	9.33%	0.52%	-1.3%	0.197%	0.54%	0.88%	16.1%	24.4%	5.29%	12.8%	-9.91%	–	–	–	–
O=C(NC1CCC1)[C@@H]1CCO[C@@H]2CCN(CCc3ccccc3)C[C@H]21	-2.5%	16.2%	-6.69%	-3.15%	4.3%	8.11%	14.6%	22.7%	12%	8.91%	18.3%	-3.4%	–	–	–	–
CCn1cnnc1CNc1nc(C)nc2scc(CC(C)C)c12	–	–	-1.1%	–	–	–	–	–	–	–	–	–	–	–	< 4	< 4
CC1CCN(S(=O)(=O)c2cccn(CC(=O)NC3CCCC3)c2=O)CC1	-2.96%	5.48%	-5.65%	-2%	-5.68%	2.7%	0.455%	17.2%	4.13%	3.23%	10%	-2.6%	–	–	–	–
O=c1[nH]c2c(c(=O)n1C1CCCCC1)CCC2Nc1ccccc1 (centres undefined)	-1.62%	-4%	-24.6%	-0.297%	0.393%	-11.3%	1.58%	9.8%	11.8%	-1.06%	0%	0.309%	–	–	–	–
